Test results published in PubChem BioAssay (NCI).
About 83,000 compounds went through this panel and 20% of them were active in at least one assay; those are over-represented in the sample as a whole.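 Note: values are percent growth. 100 is the growth of untreated cells, values between 100 and 0 indicate rising inhibition; between -100 and 0 indicates cell death.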 A number with no mark means an inactive call. Active and inactive are the calls of the source. The calls were made as follows: active = growth percent below 10; inactive = the rest.

Tests used:
Assay in all cases: NCI-60 one-dose screen, 48 h (100 = growth as untreated, 0 = no growth, -100 = all killed)
Conditions in all cases: 10 µM unless noted
[1] = tested on: SR leukemia
[2] = tested on: RPMI-8226 leukemia
[3] = tested on: OVCAR-8 ovarian
[4] = tested on: OVCAR-5 ovarian
[5] = tested on: OVCAR-4 ovarian
[6] = tested on: SK-OV-3 ovarian
[7] = tested on: OVCAR-3 ovarian
[8] = tested on: HS 578T breast
[9] = tested on: NCI/ADR-RES ovarian
[10] = tested on: T-47D breast
[11] = tested on: BT-549 breast
[12] = tested on: MDA-MB-435 melanoma
[13] = tested on: SW-620 colon
[14] = tested on: MCF7 breast
[15] = tested on: HCC-2998 colon
[16] = tested on: KM12 colon
[17] = tested on: HCT-116 colon
[18] = tested on: IGROV1 ovarian

| Structure (SMILES) | growth [1] | growth [2] | growth [3] | growth [4] | growth [5] | growth [6] | growth [7] | growth [8] | growth [9] | growth [10] | growth [11] | growth [12] | growth [13] | growth [14] | growth [15] | growth [16] | growth [17] | growth [18] [%] |
| --- | --- | --- | --- | --- | --- | --- | --- | --- | --- | --- | --- | --- | --- | --- | --- | --- | --- | --- |
| CC1(C)[C@@H](O[C@@H]2OC[C@@H](O[C@@H]3O[C@H](CO)[C@@H](O)[C@H](O)[C@H]3O[C@@H]3OC[C@@H](O)[C@H](O)[C@H]3O)[C@H](O)[C@H]2O[C@@H]2O[C@H](CO)[C@@H](O)[C@H](O)[C@H]2O)CC[C@]2(C)[C@H]3CC[C@]45OC[C@@]6(CC[C@](C)(C=O)C[C@H]64)[C@H](O)C[C@@]5(C)[C@]3(C)CC[C@@H]12 | -37% (active) | -44% (active) | -48.9% (active) | -76.8% (active) | -67.1% (active) | -98.4% (active) | -72.6% (active) | -31.2% (active) | -21.7% (active) | -55.7% (active) | -94% (active) | -83.8% (active) | -58.4% (active) | -59.6% (active) | -82.1% (active) | -62% (active) | – | – |
| CCN1C(=O)N(CC)C2C1NN=c1s/c(=C\c3ccc(C(F)(F)F)cc3)c(=O)n12 (centres undefined) | 12.2% | 9.95% (active) | -2.79% (active) | 26.7% | 46% | 36.5% | 3.24% (active) | 18.4% | 2.84% (active) | 64.7% | 9.68% (active) | -26.5% (active) | 20.7% | 15.9% | 9.59% (active) | 15.2% | 9.6% (active) | – |
| NC(=O)c1c(NC(=O)c2cccs2)sc2c1CCC(=O)C2 | 5.54% (active) | -13.6% (active) | 21.2% | 22.2% | -6.38% (active) | 87.1% | 13% | 35.1% | 59.4% | 8.16% (active) | 8.21% (active) | 43.7% | 15.1% | 45.1% | 72.9% | 20.3% | 4.11% (active) | – |
| CC(=O)ON1CCCC(P(=O)(OCCSC(=O)C(C)(C)C)OCCSC(=O)C(C)(C)C)C1=O (centres undefined) | 6.15% (active) | -17.3% (active) | 10.7% | 89.2% | 29.7% | 38.6% | 10.4% | 19.6% | – | 14.8% | 30.9% | 48.5% | 30.9% | 13.9% | – | 5.16% (active) | 10.5% | 16.3 |
| O=c1ccc(=O)n(-c2nc(-c3ccc([N+](=O)[O-])cc3)cs2)[nH]1 | 94.5% | 95.3% | 102% | 102% | 101% | 107% | 102% | 98.8% | 104% | 98.5% | 98.5% | 99.1% | 101% | 90.1% | – | 99.6% | 95.2% | – |
| Cc1ccc(Cl)cc1NC(=O)c1sc2nc3c(cc2c1N)C(=O)CCC3 | 68.9% | 95.1% | 90% | 94.2% | 90.1% | 42.4% | 22.1% | 60.9% | 43.8% | 82.9% | 93.5% | -3.04% (active) | 36.5% | 35.6% | 74.9% | 37% | 68% | – |
| COC(=O)c1ccc(NC(=O)Nc2ccc(C(=O)OC)cc2)cc1 | 78.9% | 89.9% | 104% | 102% | 113% | 99.3% | 113% | 92.8% | – | 89% | 99% | 109% | 112% | 96.1% | – | 113% | 95.3% | 106 |
| COc1ccc(C#Cc2ccc(=O)oc2-c2cc(OC)c(OC)c(OC)c2)cc1O | 13.7% | 18.2% | 69.6% | 43% | 69% | 47.2% | -4.92% (active) | 54.5% | 19.6% | 45.2% | 44.8% | 0.895% (active) | 31.2% | 16% | 9.46% (active) | 26.8% | 14.9% | – |
| Cn1cc(-c2ccc(-c3cn(C)c4ccc(Cl)cc34)[nH]2)c2cc(Cl)ccc21 | -13% (active) | 7.74% (active) | -5.8% (active) | -14.1% (active) | -57.7% (active) | -53.5% (active) | -84% (active) | -28.6% (active) | -22.5% (active) | -51.1% (active) | -83.7% (active) | 19.5% | -83.1% (active) | 18.8% | -72.2% (active) | -33.5% (active) | -85.5% (active) | – |
